Assay outcomes: PubChem, National Center for Advancing Translational Sciences (NCATS)
gsp agonist – gsp mutant agonism | Potency, µM (titrated, usually from 76.9 µM), without a hit: at the highest dose activation (cAMP increase), hits mostly activators | actives 0.13% (n = 340,000) | gsp mutant cells, cAMP HTRF, 30 min | AID 624287; active = well fitted activation curve with a large enough effect; inconclusive = small, poorly fitted or top-dose-only effect, or another doubt; inactive = no such curve, though single readings can be large or run the other way; cell line not stated here;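 note: phosphodiesterase inhibitor Ro 20-1724 added with compounds to block cAMP breakdown; potency is the fitted concentration of half-maximal effect; nearly all actives have a fitted effect of over 60% in size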
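Cells in DMEM/10% FBS with G418 were pretreated with compounds in DMSO plus […] (300 uM stock) for 30 min at 37C. cAMP was measured by HTRF (cAMP-d2 plus anti-cAMP antibody-K) after 30 min at room temperature.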
RXFP1 antagonist – RXFP1 (human) relaxin receptor antagonism. Q9HBX9. HEK293-RXFP1, relaxin-stimulated cAMP HTRF, 30 min; stronger effect = lower value. activity change, negative = inhibition, % at 57.5 µM. actives 0.59% (n = 350,000). AID 1259400;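 active = activity change of -60% or lower, but not beyond a set lower limit; inconclusive = change between -60% and -40%, or beyond the set limit; inactive = change above -40%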; note: % is set by controls: 0 for no effect and ±100 for the full control effect
Target sequence (Q9HBX9 whole entry, looked up): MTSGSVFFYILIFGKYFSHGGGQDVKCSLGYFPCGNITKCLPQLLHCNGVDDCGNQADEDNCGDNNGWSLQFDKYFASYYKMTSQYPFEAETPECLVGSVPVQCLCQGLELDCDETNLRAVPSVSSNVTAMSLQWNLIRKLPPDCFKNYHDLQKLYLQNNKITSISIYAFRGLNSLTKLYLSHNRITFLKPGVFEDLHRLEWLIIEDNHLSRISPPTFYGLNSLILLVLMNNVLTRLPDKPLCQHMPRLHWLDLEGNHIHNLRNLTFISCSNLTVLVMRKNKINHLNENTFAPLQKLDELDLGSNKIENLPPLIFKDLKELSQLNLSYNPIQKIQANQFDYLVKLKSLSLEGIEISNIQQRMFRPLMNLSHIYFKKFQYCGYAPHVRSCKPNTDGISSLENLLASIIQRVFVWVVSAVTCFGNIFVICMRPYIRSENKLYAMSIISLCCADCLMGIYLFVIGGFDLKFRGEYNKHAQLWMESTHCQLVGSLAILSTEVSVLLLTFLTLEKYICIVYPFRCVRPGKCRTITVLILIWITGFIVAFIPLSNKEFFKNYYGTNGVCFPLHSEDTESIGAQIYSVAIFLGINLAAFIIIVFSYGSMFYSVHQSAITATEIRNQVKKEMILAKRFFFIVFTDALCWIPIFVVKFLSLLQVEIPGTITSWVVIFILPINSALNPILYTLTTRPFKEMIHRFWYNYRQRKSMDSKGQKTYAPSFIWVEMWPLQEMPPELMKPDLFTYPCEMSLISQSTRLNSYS
TSHR antagonist – blocks TSH signaling through the human TSH receptor | P16473 | TSHR-expressing cells, TSH-stimulated cAMP HTRF, 2 h; stronger effect = lower value | activity change, negative = inhibition, % at 11.5 µM | actives 0.2% (n = 330,000) | AID 504810;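 active = activity change below a set negative limit, meaning inhibition stronger than a set level, cut at about -70% in these data; inconclusive = activity change between two set negative limits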; note: % is set by controls: 0 for no effect and ±100 for the full control effect
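Cell-based HTRF cAMP assay; TSHR cells + compound, TSH EC80 (4nM final), 2 h, 37 deg C. Lysis with anti-cAMP cryptate and cAMP-d2, 30 min RT, read 665/620 nm.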
gsp antag – antagonizes gsp, the McCune-Albright syndrome mutation | actives 0.4% (n = 340,000) | Potency, µM (titrated, usually from 76.9 µM), inactives show at the top dose activity change, negative = inhibition, usual class: inhibitors | gsp-mutant cells, cAMP HTRF, 30 min; calls by dose curve; cell line not stated here;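 note: intracellular cAMP measured with PDE inhibitor Ro 20-1724 present during compound exposure; potency is the fitted concentration of half-maximal effect; % is set by controls: 0 for no effect and ±100 for the full control effect; nearly all actives have a fitted effect of over 65% in size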
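Measurement of cellular cAMP by homogeneous time-resolved fluorescence following a 30 min compound exposure at 37C. The PDE inhibitor […] was present throughout; the assay buffer was DPBS with 0.05% BSA and 0.005% Tween 20.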
RXFP1 agonist – agonists of human relaxin receptor RXFP1; Q9HBX9; HEK293T-RXFP1 cAMP TR-FRET, 30 min; response scale: percent of porcine relaxin response, buffer zero; Potency, µM (highest dose often 57.5 µM), inactives show top-dose activation, most hits filed as activators; actives 0.3% (n = 370,000); AID 2676; active = well fitted activation curve with a large enough effect; inconclusive = small, poorly fitted or top-dose-only effect; note: potency is the fitted concentration of half-maximal effect; % is set by controls: 0 for no effect and ±100 for the full control effect; nearly all actives have a fitted effect of over 60% in size
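cAMP rise read by TR-FRET after 30 min, 37C compound exposure (up to 58 uM) in RXFP1-transfected HEK293 cells with Ro 20174 present. EC50 from Hill-equation fits, with 29 nM porcine relaxin as 100% and buffer as basal.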
* hit, by the source's call; u = inconclusive; x = not tested or not shown; [ ] = dose if it differs, or a comment. The list is not random: actives were taken first. Their share in the collection is about 1%.

SMILES	gsp agonist	RXFP1 antagonist	TSHR antagonist	gsp antag	RXFP1 agonist
CN(C(=O)CCN1C(=O)/C(=C/c2ccc(F)cc2)SC1=S)C1CCS(=O)(=O)C1 (stereo not drawn)	-3%	-1	x	x	x
Cc1cnc2cc(Cl)ccc2c1SCC(=O)O	10µM*	11	-8	-5%	21%
NC(=O)c1nsc(C(=O)N(CC(=O)NC2CCCC2)c2ccc(F)c(Cl)c2)c1N	-19%	-65*	-2	5%	1%
CCOC(=O)COc1ccc(S(=O)(=O)NCc2cccnc2)cc1	14%	-13	-5	-5%	2%
CCOC(=O)c1c(S(=O)(=O)NCC(=O)Nc2cccc(C)c2C)c(C)n(C)c1C	-20%	-4	-112*	12%	4%
O=C(NC(Cc1c[nH]c2ccccc12)C(=O)Nc1ccc(F)c([N+](=O)[O-])c1)c1cccs1 (stereo not drawn)	1%	-3	-12	-2%	0%
Cc1cccc2[nH]c3c(N4CCC5(CC4)OCCO5)ncnc3c12	-17%	-7	2	-20%	-1%
CCOC(=O)c1ccc(NC(=O)c2sc3nc(N4CCOCC4)c4c(c3c2N)CCCC4)cc1	18µM*	28	2	-2%	9%
N#CCC(=O)NN	x	-4	x	x	x
Cc1ccc(NC(=O)C2CCN(S(=O)(=O)c3ccc4[nH]c(=O)ccc4c3)CC2)cc1C	x	-8	x	x	2%
CC(c1ccccc1)N1C(=O)c2ccc(C(=O)Nc3ccccc3C(=O)O)cc2C1=O (stereo not drawn)	-1%	-74*	-14	16µM*	2%
Cc1cc(=O)oc2cc(O[C@@H]3SC[C@@H](O)[C@H](O)[C@H]3O)ccc12	x	8	x	x	x
COc1ccc(OCC(=O)Nc2ccc(S(=O)(=O)Nc3nc(C)cc(C)n3)cc2)cc1	u	6	6	-10%	2%
CN(C)c1nc(=S)nc(NCc2ccccc2)[nH]1	-2%[15.4 µM]	0	-85*	6%	1%
O=C(CS(=O)Cc1ccco1)NC/C=C\COc1cc(CN2CCCCC2)ccn1 (stereo not drawn)	x	-12	x	x	x
COCCNc1cnn(-c2ccccc2)c(=O)c1Cl	-17%	-3	-122*	4%	-2%
O=C(NNc1c2ccccc2nc2ccccc12)c1ccc(O)cc1	-30%	-8	-27	35µM*	0%
c1ccc2c(c1)ncn2CCCOc1ccc2c(c1)CCC2	-18%	12	-14	28µM*	1%
CCN1C(C(=O)c2ccccc2)=C(Nc2ccccc2C)c2ccccc2S1(=O)=O	0%	-4	-79*	8%	-1%
CCOC(=O)c1ccc(NS(=O)(=O)c2c(C)nc3sccn3c2=O)cc1	1%	x	-2	-7%	1%
N#C/C(=C\c1cc(Br)c(O)c(Br)c1)c1nc2ccccc2c(=O)[nH]1	x	-3	x	x	0%
Cc1ccc2cc3c(N)nn(C(=O)c4cccc(F)c4)c3nc2c1	x	-11	x	x	0%
COc1ccccc1CCNC(=O)c1ccc(OC)c(OC2CCN(C(C)C)CC2)c1	-5%[15.4 µM]	-18	18	22%	0%
CCN1CCCC1CN (stereo not drawn)	x	7	x	x	x
O/N=C/c1cn(-c2ccccc2)nc1-c1cccnc1	5%[15.4 µM]	-19	17	-13%	1%
SMILES	gsp agonist	RXFP1 antagonist	TSHR antagonist	gsp antag	RXFP1 agonist
COc1ccc(C2c3ccc4ccccc4c3Oc3ncn(CCN(C)C)c(=N)c32)cc1 (stereo not drawn)	7%	-108*	-8	5%	2%
CCOc1cc(-c2ccc(OC(=O)c3ccccc3Cl)c(OC)c2)cc(=O)c2c(C)oc(C)c12	x	-73*	x	x	-1%
COc1ccc(C(=O)/C=C/C(=O)N(CC(=O)NC2CCCCC2)Cc2ccccc2)c(O)c1	-5%	-64*	-45	-2%	-1%
CN(c1ccccc1)c1nc(N)c([N+](=O)[O-])c(NC2CCCCC2)n1	-54%	-16	1	50µM*	0%
CCOc1ccc(C(=O)c2cn(Cc3ccccc3)c3c(F)cc(F)cc3c2=O)cc1	x	-11	x	x	-1%
CCOC(=O)C1CCN(S(=O)(=O)c2c(Cl)ccc3nonc23)CC1	x	x	-90*	x	7%
COc1cc(C(=O)Nc2sc3c(c2C#N)CCN(C(C)=O)C3)cc(OC)c1OC	10µM*	x	0	0%	17%
